About 7,200 (1.8%) of roughly 410,000 compounds were called active. Roughly 7% stayed inconclusive and do not appear here. The call rests on the fitted dose curve; in most records, active means well fitted activation curve with a large enough effect; inconclusive means small, poorly fitted or top-dose-only effect, or another doubt; inactive means no such curve, though single readings can be large or run the other way. The entries come from a sample that favours actives as a whole.
assay: qHTS of TDP-43 Inhibitors; conditions: TDP-43 expressing yeast growth rescue, BacTiter-Glo, 24 h; series mostly up to 46.1 µM; growth rescue (activation): at the top concentration; further: nearly all actives have a fitted effect of over 50% in size; on growth rescue (activation): % of control where 0% means no effect
Summary of the method: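 Growth rescue of TDP-43-toxic yeast measured as ATP luminescence (BacTiter-Glo). Cells grown to mid-log in raffinose, induced in galactose at OD600=0.02, exposed to compound 24 hr at 30 deg C.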
Potency means the concentration at half of the fitted maximal effect.

SMILES	growth rescue (activation)	Potency
COc1ccc(S(=O)(=O)c2cn(C)c3cc(N4CCCCC4)c(F)cc3c2=O)cc1	21.4% (inactive)	–
CS(=O)(=O)c1ccc(-c2nnc(NC(=O)c3ccc4c(c3)OCCO4)o2)cc1	0% (inactive)	–
COc1cc(C(F)(F)F)c(C(=O)N(C)c2ccc(Cl)cc2)cn1	-13.9% [at 1.82 µM] (inactive)	–
Cc1cc(C)cc(OCC(=O)Nc2nc(-c3ccc(F)cc3)ns2)c1	6.88% (inactive)	–
Cc1nnc(SCc2cc(=O)c3cc(F)ccc3[nH]2)n1C	13.1% (inactive)	–
Cn1c(=O)n(Cc2c(F)cccc2Cl)c(=O)c2c1nc1n2CCN1c1ccc(F)cc1	9.24% (inactive)	–
COc1ccc(OC)c(CNC(=O)c2c3c(nc4ccccc24)C(=O)N(C2CCCCC2)C3)c1	2.95% (inactive)	–
CC(C)c1ccc(OCC(=O)N(Cc2ccc(N(C)C)cc2)C2CCS(=O)(=O)C2)cc1 (stereo not given)	11.6% (inactive)	–
COc1ccc(NC(=O)Cn2c(=O)cc(C)c3c(C)nn(-c4cccc(Cl)c4C)c32)cc1OC	15.4% (inactive)	–
Cc1cccc(N2CCN(C(=O)c3ccc4c(c3)CCN4S(=O)(=O)c3ccccc3)CC2)c1C	18.4% (inactive)	–
COc1ccc(CCNc2nc(-c3ccc(Cl)cc3)cc(C(F)(F)F)n2)cc1OC	-4.55% (inactive)	–
Cc1cccc(C(=O)N2c3nc(-c4ccco4)nn3C3(CCCCC3)[C@@H]3CCCC[C@@H]32)c1	14.2% (inactive)	–
Cc1cc(NC(=O)CSCc2nc(-c3cccc(Cl)c3)oc2C)no1	-9.69% (inactive)	–
COc1ccc(NC(=O)C(=O)NCc2ccco2)cc1	19% (inactive)	–
CC(C)OCCCn1c(SCC(=O)c2ccccc2)nc2c(sc3ccccc32)c1=O	22.8% (inactive)	–
COc1cc(OC)c(NC(=O)Cc2ccc(-n3c(C)nc4cccnc43)cc2)cc1Cl	-10.8% (inactive)	–
CCCOc1ccccc1C1CC(=O)Nc2cc3c(cc21)OCO3 (stereo not given)	–	20 µM (active)
COc1cccc(N2CCN(S(=O)(=O)c3cc(Br)cc4c3N(C(=O)C3CC3)CC4)CC2)c1	21.5% (inactive)	–
COc1cc(OC)c(OC)cc1/C=C/c1nc2ccccc2c(=O)n1-c1ccc(Br)c(C)c1	–	22.4 µM (active)
Cc1csc(NC(=O)CSc2nnc(-c3cccnc3)o2)n1	-8.58% (inactive)	–
CN(C)CCCNC(=S)N1CCN(c2nc(-c3ccccc3)cs2)CC1	-17.3% [at 1.82 µM] (inactive)	–
O=C(Nc1nnc(S(=O)(=O)N2CCCc3ccccc32)s1)c1cccc(F)c1	18.6% (inactive)	–
COc1ccc(C(=O)N2CCC(c3nc4ccccc4o3)CC2)cc1	-8.9% (inactive)	–
COc1cccc(C(c2c(O)cc(C)n(Cc3ccco3)c2=O)N2CCN(c3ccccc3)CC2)c1 (stereo not given)	16.2% (inactive)	–
CCC(=O)N1CCc2cc(Br)cc(S(=O)(=O)NCc3ccc(Cl)cc3)c21	22% (inactive)	–

SMILES	growth rescue (activation)	Potency
CCCn1c(=N)n(CC(O)COc2ccccc2OC)c2ccccc21 (stereo not given)	13.5% (inactive)	–
Cc1ccc(Cl)cc1NC(=O)/C(C#N)=C\c1cn(Cc2ccc(F)cc2)c2ccccc12	21.4% (inactive)	–
CC1CC(=S)Nc2ccccc2N1Cc1ccccc1 (stereo not given)	–	14.1 µM (active)
CCOC(=O)c1cccc(NC(=O)CCn2nnc3ccccc32)c1	-14.2% (inactive)	–
Cc1ccc(C(=O)O/N=C(\N)c2ccccn2)cc1Cl	–	7.08 µM (active)
O=C(COc1ccc2ccccc2c1)N1CCN(C(=O)c2cccs2)CC1	11% (inactive)	–
Cc1ccc(COc2ccc(C(=O)NN)cc2)cc1	–	15.8 µM (active)
Cc1ccccc1OCC(=O)NCC(=O)OCC(=O)c1ccc2ccccc2c1	-10.9% (inactive)	–
Cc1ccc(CNC(=O)CCc2c(C)nc3nc(CNC(=O)OC(C)(C)C)nn3c2C)cc1	9.83% (inactive)	–
Cc1cccc(Cn2c(SCc3ccc(C(=O)N4CCC(C)CC4)cc3)nc3ccncc32)c1	-2.39% (inactive)	–
O=C(Nc1ccc(O)c(-c2nc3ccccc3o2)c1)c1ccc(-c2cccc(Cl)c2)o1	23.1% (inactive)	–
Cc1cc(C)cc(OC(C)C(=O)Nc2nc3c(s2)CCCC3)c1 (stereo not given)	9.5% (inactive)	–
Cn1c(=O)sc2cc(NS(=O)(=O)c3ccc(C(C)(C)C)cc3)ccc21	15.4% (inactive)	–
COc1ccc(C)cc1-n1c(-c2ccc(C)cc2)cc2c1CC(C)(C)CC2=O	6.79% (inactive)	–
CN1CCN(Cc2c(C(=O)N3CCc4ccccc4C3)nc3ccc(Cl)cn23)CC1	5.77% (inactive)	–
COc1ccc(C(O)c2nc(-c3ccc4c(c3)OCO4)cs2)cc1 (stereo not given)	–	14.1 µM (active)
CCc1ccc(NC(=O)CN2CCSc3ccc(S(=O)(=O)N4CCCC4)cc32)cc1	15.8% (inactive)	–
CC(CNC(=O)c1nnc(Cc2cccc(F)c2)o1)c1ccccc1 (stereo not given)	–	15.8 µM (active)
CC(C)CC(=O)N/C(N)=N/c1nc2ccccc2s1	–	15.8 µM (active)
Cc1cccc(OCCSc2nc3ccc(NC(=O)COc4ccccc4C)cc3s2)c1	-10.4% (inactive)	–
COc1ccc(-c2nn(CC(=O)Nc3ccccc3F)c3c2cnc2ccc(F)cc23)cc1	0% (inactive)	–
CCN(CCCNC(=O)Cn1ncc2c([nH]c3ccccc32)c1=O)c1cccc(C)c1	13.5% (inactive)	–
COc1ccc(Br)cc1C1CC(=O)Nc2c1c(C)nn2-c1nc(C)cc(C)n1 (stereo not given)	10.5% [at 9.22 µM] (inactive)	–
CCOC(=O)C1C(=O)NC(N2CCN(c3ccccc3)CC2)=NC1c1ccco1 (stereo not given)	1.54% (inactive)	–
COc1ccc(-c2cn3c(n2)sc2cc(C(=O)Nc4ccccc4F)ccc23)cc1	18.7% (inactive)	–

SMILES	growth rescue (activation)	Potency
O=C(CN1CCSc2ccccc21)N1CCN(c2ccccc2)CC1	29.6% (inactive)	–
O=C(Cc1ccc([N+](=O)[O-])cc1)NCCS(=O)(=O)N1CCN(c2ccccc2)CC1	10.9% (inactive)	–
COc1ccc(/C(N)=N/OC(=O)CCCc2ccccc2)cc1	–	22.4 µM (active)
CN(C(=O)c1ccccc1)c1nccnc1C#N	-6.6% (inactive)	–
Cc1ccccc1N(C(=O)CNC(=O)c1cccs1)C(C(=O)NC1CCCC1)c1ccncc1 (stereo not given)	-16.6% (inactive)	–
CCCCCC(O)c1cccc(OCc2ccc3ccccc3n2)c1 (stereo not given)	–	12.6 µM (active)
COc1ccc(-c2cc(-c3ccc(F)cc3)nc3c2COc2ccccc2-3)cc1	11.8% (inactive)	–
O=C(COc1ccc(Cl)cc1)Nc1ccc(-c2nc3cc(Cl)ccc3o2)c(O)c1	24.4% (inactive)	–
Cc1ccc2nc(COc3cccc(NC(=O)c4cccc(Cl)c4)c3)cc(=O)n2c1	9.56% (inactive)	–
COCc1nc2ccccc2n1Cc1ccccc1Br	–	20 µM (active)
CCc1ccc(S(=O)(=O)n2ccnc2)cc1	16.1% (inactive)	–
COc1cc(C(=O)Nc2ccc(-n3c(C)nc4ccccc4c3=O)cc2)cc(OC)c1OC	0% (inactive)	–
COc1ccc(CC(=O)Nc2ccc(-c3nc4ccccc4s3)c(C)c2)cc1	23.4% (inactive)	–
COc1ccccc1CN1CCC(CNC(=O)c2cnn(-c3cccc(Cl)c3)c2C2CCN(C(=O)OC(C)(C)C)CC2)CC1	16.7% (inactive)	–
Cc1cccc2cc3c(N)c(C(=O)N4CCCc5ccccc54)sc3nc12	–	15.8 µM (active)
COC(=O)C1=CN(c2ccc(F)c(F)c2)C=C(C(=O)OC)C1c1ccc([N+](=O)[O-])cc1	4.3% (inactive)	–
CCOC(=O)c1cnc2c(C)cc(Cl)cc2c1NCCc1ccc(OC)c(OC)c1	15% (inactive)	–
COc1ccc(CCNC(=O)c2cc(=O)c3c(C)cc(C)cc3o2)cc1OC	1.87% (inactive)	–
CCOc1ccc(C(=O)Nc2ccc3nc4c(c(Nc5ccccc5OC)c3c2)CCCC4)cc1	-14.8% (inactive)	–
CC(=O)N1CCCc2cc(S(=O)(=O)Nc3ccc(Cl)cc3F)ccc21	26.2% (inactive)	–
COc1ccc(NC(=O)C(c2ccncc2)n2c(=O)c(-c3cc4ccccc4[nH]3)nc3ccccc32)cc1 (stereo not given)	–	17.8 µM (active)
Cc1ccc(Cl)cc1N(C)C(=O)Cn1nc(Cc2cccnc2)c2ccccc2c1=O	-12.3% (inactive)	–
CCOC(=O)c1ccc(NC(=O)c2nc(SCc3ccc(F)cc3)ncc2Cl)cc1	2.94% (inactive)	–
CCc1ccc(Nc2nn3c(=O)c4cc5c(cc4nc3s2)OCO5)cc1	6.61% (inactive)	–
COc1ccccc1CNC(=O)C(Cc1ccccc1)NS(=O)(=O)c1ccc2c(c1)oc(=O)n2C (stereo not given)	16.4% (inactive)	–

SMILES	growth rescue (activation)	Potency
CC1=Nc2cc(C(=O)NCc3ccc(C)cc3)ccc2Sc2ccc(Cl)cc21	21.4% (inactive)	–
CCCS(=O)(=O)c1c(Nc2ccccc2C)sc(C(=O)c2ccccc2)c1N	28.5% (inactive)	–
O=C(c1ccco1)N1CCN=C1SCc1cccc(Cl)c1	4.84% (inactive)	–
COc1ccc2c(c1)CC[C@@H]1[C@@H]2CC[C@]2(C)C(=O)CC[C@@H]12	–	12.6 µM (active)
COc1ccccc1CC(=O)Nc1ccc([N+](=O)[O-])cc1OC	–	11.2 µM (active)
CCCCC(=O)Nc1ccccc1N1CCN(c2ccc(F)cc2)CC1	–	22.4 µM (active)
COc1ccc(CCNC(=O)c2nn(C)c3c2CSc2ccccc2-3)cc1OC	–	11.2 µM (active)
CCn1c(CN2C(=O)CSc3ccccc32)n[nH]c1=S	-24.2% (inactive)	–
COc1ccc(-c2cc(-c3nc(-c4cc(OC)c(OC)c(OC)c4)no3)[nH]n2)c(OC)c1	11.5% (inactive)	–
Cc1cccc(NC(=O)Cn2nc(-c3ccc(Cl)cc3)c3ccccc3c2=O)c1	21.9% (inactive)	–
CCN(C(=O)C1CCCN(c2nc(-c3ccc(OC)cc3)no2)C1)c1ccc(OC)cc1 (stereo not given)	–	22.4 µM (active)
CCCC12CN3CC(C)(CN(C1)C3c1ccccc1Cl)C2=O (stereo not given)	11.8% (inactive)	–
CCN(CC)CCN(C)C(c1ccnc2ccccc12)c1nnnn1-c1ccc2c(c1)OCCO2 (stereo not given)	-2.36% (inactive)	–
Cc1cccc(N2CCN(C3=C(c4ccccc4)C(=O)c4ccccc43)CC2)c1C	14.2% (inactive)	–
CCc1ccc(C2CC(=O)c3c([nH]c(C(=O)OCc4ccc(C)cc4)c3C)C2)cc1 (stereo not given)	13.6% (inactive)	–
O=C(COc1ccccc1F)NNC(=O)c1cc(Br)ccc1Cl	26.6% (inactive)	–
COc1ccc(OC)c(C(=O)c2ccc(C(=O)N3CCN(Cc4csc(C)n4)CC3)cc2)c1	-12.4% (inactive)	–
Cc1ccc(N(CC(=O)NCc2ccc(Cl)cc2)S(=O)(=O)N(C)C)cc1	1.6% (inactive)	–
O=[N+]([O-])c1cc(C(F)(F)F)ccc1NN=C1CCCC1	20.6% (inactive)	–
COc1ccc(-n2c(=O)c3ccccc3n(Cc3ccccc3Cl)c2=O)cc1	15.2% (inactive)	–
COc1ccc(Nc2cc(Cl)ccc2C(=O)O)cn1	–	10 µM (active)
N/C(Cc1ccc([N+](=O)[O-])cc1)=N\OC(=O)COc1ccc2ccccc2c1	14.2% (inactive)	–
Cc1ccc(NC(=O)c2sc3nc(N)c(C#N)cc3c2N)cc1	1.81% (inactive)	–
CCOc1ccccc1NC(=O)C1CCCN(S(=O)(=O)c2cn(C)cn2)C1 (stereo not given)	12.5% (inactive)	–
O=C(COc1ccc(F)cc1Br)NCC1COc2ccccc2O1 (stereo not given)	–	22.4 µM (active)

From PubChem BioAssay AID652104 (National Center for Advancing Translational Sciences (NCATS), 2013)
